# Assay results published in PubChem BioAssay (EPA / NIEHS).
# Activity calls are given as the source filed them. The calls were made as follows: active = hit-call score of the fitted dose curve at least 0.9, where 1 is the maximum; inactive = score below 0.9.
# How the values were obtained:
# Conditions in all cases: mRNA level, 48 h; actives raise or lower the signal
# [1] = read-out: Intercellular Adhesion Molecule 1 (ICAM1), ICAM1 (gene 3383); test: LTEA_HepaRG_ICAM1: Life Technologies and Expression Analysis (LTEA) Assay for Intercellular Adhesion Molecule 1 (ICAM1) using HepaRG (AID 2283507)
# Procedure, shortened: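 ICAM1 transcript levels measured by qRT-PCR, normalized to three housekeeping genes (ACTB, GAPDH, POLR2A), after 48 h chemical exposure of HepaRG cells. Duplicate eight-point half-log series from 100 uM in 0.5% DMSO; gain or loss fitted against vehicle.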
# [2] = read-out: Insulin-like growth factor-binding protein 1 (IGFBP1), IGFBP1 (gene 3484); test: LTEA_HepaRG_IGFBP1: Life Technologies and Expression Analysis (LTEA) Assay for Insulin-like growth factor-binding protein 1 (IGFBP1) using HepaRG (AID 2283508)
# Procedure, shortened: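 Read-out is qRT-PCR transcript level normalized to three housekeeping genes, fitted in both directions against 0.5% DMSO. Differentiated HepaRG cells received eight half-log concentrations (top 100 uM) in duplicate for 48 h in serum-free induction medium.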
# [3] = read-out: Interleukin 6 (IL6), IL6 (gene 3569); test: LTEA_HepaRG_IL6: Life Technologies and Expression Analysis (LTEA) Assay for Interleukin 6 (IL6) using HepaRG (AID 2283509)
# Procedure, shortened: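 qRT-PCR read-out of IL6 transcript, normalized to three housekeeping genes, after 48 h chemical exposure of HepaRG cells; 8-point half-log series, top 100 uM, 0.5% DMSO vehicle. Bidirectional curve fitting against DMSO baseline.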
# [4] = read-out: Interleukin 6 Receptor (IL6R), IL6R (gene 3570); test: LTEA_HepaRG_IL6R: Life Technologies and Expression Analysis (LTEA) Assay for Interleukin 6 Receptor (IL6R) using HepaRG (AID 2283510)
# Procedure, shortened: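 HepaRG, 48 h exposure, 8-pt half-log series, top 100 uM, 0.5% DMSO vehicle, duplicates. Read-out: TaqMan qRT-PCR of IL6R transcript, housekeeping-gene normalized. Gain or loss fitted relative to DMSO baseline.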
# [5] = read-out: Potassium channel subfamily K member 1 (KCNK1), KCNK1 (gene 3775); test: LTEA_HepaRG_KCNK1: Life Technologies and Expression Analysis (LTEA) Assay for Potassium channel subfamily K member 1 (KCNK1) using HepaRG (AID 2283511)
# Procedure, shortened: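 HepaRG, 48 h exposure, 8-pt half-log series top 100 uM, 0.5% DMSO vehicle, duplicates. Readout: KCNK1 transcript by qRT-PCR (Fluidigm array), housekeeping-normalized; bidirectional curve fit relative to DMSO baseline.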
# [6] = read-out: Keratin 19 (KRT19), KRT19 (gene 3880); test: LTEA_HepaRG_KRT19: Life Technologies and Expression Analysis (LTEA) Assay for Keratin 19 (KRT19) using HepaRG (AID 2283512)
# Procedure, shortened: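 KRT19 transcript measured by TaqMan qRT-PCR, referenced to three housekeeping genes, after HepaRG cells received test chemicals for 48 h. Eight half-log concentrations, top 100 uM, 0.5% DMSO vehicle; increases and decreases both fitted.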
# [7] = read-out: Lipase C (LIPC), LIPC (gene 3990); test: LTEA_HepaRG_LIPC: Life Technologies and Expression Analysis (LTEA) Assay for Lipase C (LIPC) using HepaRG (AID 2283514)
# Procedure, shortened: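 HepaRG, 48 h exposure, 8-pt half-log series from 100 uM in 0.5% DMSO, duplicates. Readout: LIPC mRNA by Fluidigm qRT-PCR, housekeeping-normalized (ACTB/GAPDH/POLR2A). Gain or loss fitted bidirectionally against DMSO baseline.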
# [8] = read-out: Lipoprotein lipase (LPL), LPL (gene 4023); test: LTEA_HepaRG_LPL: Life Technologies and Expression Analysis (LTEA) Assay for Lipoprotein lipase (LPL) using HepaRG (AID 2283515)
# Procedure, shortened: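 HepaRG, 48 h exposure, 8-pt half-log dilutions from 100 uM, 0.5% DMSO vehicle, duplicates; qRT-PCR (Fluidigm array) of LPL mRNA vs housekeeping genes; bidirectional curve fit relative to DMSO baseline.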
# [9] = read-out: MicroRNA 122 (MIR122), gene 406906; test: LTEA_HepaRG_MIR122: Life Technologies and Expression Analysis (LTEA) Assay for MicroRNA 122 (MIR122) using HepaRG (AID 2283516); also: the transcript read is the microRNA miR-122
# Procedure, shortened: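 qRT-PCR read-out (TaqMan, Fluidigm array), normalized to three housekeeping genes; HepaRG cells dosed 48 h at 8 concentrations up to 100 uM in 0.5% DMSO, duplicate; gain or loss fitted against DMSO baseline.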
# [10] = read-out: matrix metalloproteinase-10 (MMP10), MMP10 (gene 4319); test: LTEA_HepaRG_MMP10: Life Technologies and Expression Analysis (LTEA) Assay for matrix metalloproteinase-10 (MMP10) using HepaRG (AID 2283517)
# Procedure, shortened: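 Transcript levels come from Fluidigm qRT-PCR normalized to three housekeeping genes, with curves fitted bidirectionally against 0.5% DMSO. Human HepaRG cells were dosed for 48 hours at concentrations up to 100 uM.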
# [11] = read-out: matrix metalloproteinase-3 (MMP3), MMP3 (gene 4314); test: LTEA_HepaRG_MMP3: Life Technologies and Expression Analysis (LTEA) Assay for matrix metalloproteinase-3 (MMP3) using HepaRG (AID 2283519)
# Procedure, shortened: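 qRT-PCR read-out of MMP3 mRNA (normalised to three housekeeping genes) in HepaRG liver cells after 48 h chemical exposure; 8-point half-log series, top 100 uM, 0.5% DMSO vehicle. Bidirectional curve fitting against DMSO baseline.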
# [12] = read-out: Nuclear factor NF-kappa-B p105 subunit (Homo sapiens) (UniProt P19838); test: LTEA_HepaRG_NFKB1: Life Technologies and Expression Analysis (LTEA) Assay for Nuclear Factor Kappa B Subunit 1 (NFKB1) using HepaRG (AID 2283521)
# Procedure, shortened: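 Differentiated human HepaRG cells were exposed for 48 h in serum-free induction medium to eight concentrations (top 100 uM, half-log steps, 0.5% DMSO), in duplicate. NFKB1 mRNA was measured by TaqMan qRT-PCR, normalized to ACTB/GAPDH/POLR2A, and fitted bidirectionally against DMSO.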
# [13] = read-out: Protein phosphatase 2A (PPP2R4), PTPA (gene 5524); test: LTEA_HepaRG_PPP2R4: Life Technologies and Expression Analysis (LTEA) Assay for Protein phosphatase 2A (PPP2R4) using HepaRG (AID 2283522)
# Procedure, shortened: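 HepaRG, 48 h exposure, 8-pt half-log series from 100 uM, 0.5% DMSO vehicle, duplicates. Readout: PPP2R4 mRNA, Fluidigm qRT-PCR, housekeeping-normalized. Bidirectional curve fit vs DMSO baseline.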
# [14] = read-out: Phosphatase and tensin (PTEN), PTEN (gene 5728); test: LTEA_HepaRG_PTEN: Life Technologies and Expression Analysis (LTEA) Assay for Phosphatase and tensin (PTEN) using HepaRG (AID 2283523)
# Procedure, shortened: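 HepaRG, 48 h exposure, 8-pt half-log series from 100 uM top, 0.5% DMSO vehicle, duplicates. Readout: Fluidigm qRT-PCR of PTEN transcript; housekeeping normalization (ACTB, GAPDH, POLR2A). Gain or loss fitted relative to DMSO baseline.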
# [15] = read-out: solute carrier (SLC22A1), SLC22A1 (gene 6580); test: LTEA_HepaRG_SLC22A1: Life Technologies and Expression Analysis (LTEA) Assay for solute carrier (SLC22A1) using HepaRG (AID 2283524)
# Procedure, shortened: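 qRT-PCR readout (TaqMan, Fluidigm arrays) of SLC22A1 transcript, normalized to three housekeeping genes; bidirectional curve fit relative to 0.5% DMSO vehicle. Differentiated human HepaRG cells, 48 h chemical exposure, top concentration 100 uM, half-log steps, eight points.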
# [16] = read-out: Pyruvate Dehydrogenase Kinase 4 (PDK4), PDK4 (gene 5166); test: LTEA_HepaRG_PDK4: Life Technologies and Expression Analysis (LTEA) Assay for Pyruvate Dehydrogenase Kinase 4 (PDK4) using HepaRG (AID 2283525)
# Procedure, shortened: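 HepaRG (human liver line), 48 h chemical exposure, 8-pt half-log CRC top 100 uM, 0.5% DMSO vehicle, duplicates. Readout: TaqMan qRT-PCR of PDK4 mRNA, housekeeping-normalized; gain/loss fit relative to DMSO baseline.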
# [17] = read-out: NAD(P)H dehydrogenase [quinone] 1 (NQO1), NQO1 (gene 1728); test: LTEA_HepaRG_NQO1: Life Technologies and Expression Analysis (LTEA) Assay for NAD(P)H dehydrogenase [quinone] 1 (NQO1) using HepaRG (AID 2283526)
# Procedure, shortened: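 qRT-PCR read-out (Fluidigm TaqMan), normalized to three housekeeping genes, after 48 h chemical exposure of HepaRG cells. Concentrations: eight points, top 100 uM, half-log steps, 0.5% DMSO vehicle. Gain or loss of signal fitted relative to DMSO.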
# [18] = read-out: JUN Transcription Factor, JUN (gene 3725); test: LTEA_HepaRG_JUN: Life Technologies and Expression Analysis (LTEA) Assay for JUN Transcription Factor using HepaRG (AID 2283513)
# Procedure, shortened: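 HepaRG, 48 h exposure, 8-pt half-log series top 100 uM, 0.5% DMSO, duplicate. JUN mRNA by qRT-PCR (Fluidigm), housekeeping-normalized (ACTB/GAPDH/POLR2A); bidirectional curve fit vs DMSO baseline.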
# [19] = read-out: Paternally Expressed 10 (PEG10), PEG10 (gene 23089); test: LTEA_HepaRG_PEG10: Life Technologies and Expression Analysis (LTEA) Assay for Paternally Expressed 10 (PEG10) using HepaRG (AID 2283520);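 also: PEG10 transcript by qRT-PCR normalised to ACTB GAPDH and POLR2A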
# Procedure, shortened: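 qRT-PCR read-out: PEG10 mRNA normalised to three housekeeping genes, fitted bidirectionally against 0.5% DMSO vehicle. HepaRG cells received test chemicals for 48 h in serum-free induction medium, 8 points, top 100 uM, half-log steps.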
# MYC, MYC (gene 4609) = test: LTEA_HepaRG_MYC: Life Technologies and Expression Analysis (LTEA) Assay for MYC using HepaRG (AID 2283518)
# Procedure, shortened: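 MYC transcript changes, up or down relative to 0.5% DMSO, from TaqMan qRT-PCR normalized to three housekeeping genes. Human HepaRG cultures received chemicals for 48 h at eight half-log concentrations up to 100 uM, in duplicate.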
# Sequence of Nuclear factor NF-kappa-B p105 subunit (Homo sapiens) (P19838 whole entry, looked up): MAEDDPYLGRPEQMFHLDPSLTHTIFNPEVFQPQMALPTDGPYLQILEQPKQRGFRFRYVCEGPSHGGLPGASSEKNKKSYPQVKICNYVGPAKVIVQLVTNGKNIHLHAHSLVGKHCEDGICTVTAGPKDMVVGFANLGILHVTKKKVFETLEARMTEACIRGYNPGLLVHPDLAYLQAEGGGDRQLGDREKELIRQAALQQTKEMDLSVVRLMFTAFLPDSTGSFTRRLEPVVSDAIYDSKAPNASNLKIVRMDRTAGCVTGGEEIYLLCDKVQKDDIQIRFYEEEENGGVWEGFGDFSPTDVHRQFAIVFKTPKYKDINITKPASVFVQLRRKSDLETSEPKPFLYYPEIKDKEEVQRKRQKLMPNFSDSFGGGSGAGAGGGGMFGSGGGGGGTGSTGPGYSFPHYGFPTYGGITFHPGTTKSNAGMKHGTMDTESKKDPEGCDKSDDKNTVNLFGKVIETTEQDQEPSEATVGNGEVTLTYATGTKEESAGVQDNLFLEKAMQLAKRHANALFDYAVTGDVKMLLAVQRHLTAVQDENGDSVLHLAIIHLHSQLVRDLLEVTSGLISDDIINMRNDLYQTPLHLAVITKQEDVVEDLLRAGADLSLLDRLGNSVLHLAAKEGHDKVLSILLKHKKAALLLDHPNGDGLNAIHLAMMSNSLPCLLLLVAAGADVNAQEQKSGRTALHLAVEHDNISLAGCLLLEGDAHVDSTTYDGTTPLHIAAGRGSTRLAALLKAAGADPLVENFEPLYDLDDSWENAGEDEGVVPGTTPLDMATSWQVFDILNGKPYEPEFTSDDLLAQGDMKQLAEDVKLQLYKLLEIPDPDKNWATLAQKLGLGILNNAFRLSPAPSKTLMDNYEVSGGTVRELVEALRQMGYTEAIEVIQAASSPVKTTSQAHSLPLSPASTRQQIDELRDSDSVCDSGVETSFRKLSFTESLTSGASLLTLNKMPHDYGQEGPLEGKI
structure (smiles),measurement,setting,value
CN1CCN(c2ccccc2/C=C2\SCCN(c3ccc(Cl)c(Cl)c3)C2=O)CC1,AC50,[1],98.9 µM (active)
same,AC50,[2],60.9 µM (active)
same,AC50,[3],92.2 µM (active)
same,AC50,[4],50 µM (active)
same,AC50,[5],59.5 µM (active)
same,AC50,[6],12.4 µM (active)
same,outcome,[7],inactive
same,AC50,[8],84.9 µM (active)
same,AC50,[9],94.1 µM (active)
same,AC50,[10],93.9 µM (active)
same,AC50,[11],87.1 µM (active)
same,outcome,[12],inactive
same,outcome,[13],inactive
same,outcome,[14],inactive
same,AC50,[15],93.8 µM (active)
same,outcome,[16],inactive
same,AC50,[17],81.3 µM (active)
Oc1cc2ccccc2c2ccccc12,outcome,[1],inactive
same,outcome,[2],inactive
same,outcome,[3],inactive
same,outcome,[5],inactive
same,AC50,[6],27.1 µM (active)
same,outcome,[18],inactive
same,outcome,[7],inactive
same,outcome,[9],inactive
same,outcome,[10],inactive
same,outcome,[11],inactive
same,AC50,[19],50 µM (active)
same,outcome,[12],inactive
same,outcome,[13],inactive
same,outcome,[14],inactive
same,AC50,[15],50 µM (active)
same,outcome,[16],inactive
same,outcome,[17],inactive
CCCCC(CC)COC(=O)CCCCC(=O)OCc1ccccc1 (stereo not drawn),outcome,[1],inactive
same,outcome,[2],inactive
same,outcome,[3],inactive
same,outcome,[4],inactive
same,outcome,[5],inactive
same,outcome,[6],inactive
same,outcome,[7],inactive
same,outcome,[9],inactive
same,outcome,[10],inactive
same,outcome,"MYC, MYC (gene 4609)",inactive
same,outcome,[11],inactive
same,outcome,[13],inactive
same,outcome,[14],inactive
same,outcome,[15],inactive
same,outcome,[16],inactive
same,outcome,[17],inactive
CC(C)CCCCCCOC(=O)CCCCC(=O)OCCCCCCC(C)C,outcome,[1],inactive
same,outcome,[2],inactive
same,outcome,[3],inactive
same,outcome,[4],inactive
same,outcome,[5],inactive
same,outcome,[6],inactive
same,outcome,[7],inactive
same,outcome,[8],inactive
same,outcome,[9],inactive
same,outcome,[10],inactive
same,outcome,"MYC, MYC (gene 4609)",inactive
same,outcome,[11],inactive
same,outcome,[12],inactive
same,outcome,[13],inactive
same,outcome,[14],inactive
same,outcome,[15],inactive
same,outcome,[16],inactive
same,outcome,[17],inactive
